Experimental data from PubChem BioAssay AID624354 (Sanford-Burnham Center for Chemical Genomics, 2012).
Hit rate of the full screen: of about 360,000 compounds, about 3,800 (1.1%) were called active. For the sample, actives were picked, then their nearest neighbours and some compounds at random. Values without a mark were called inactive.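 How the source made its calls: active means compounds causing at least 50% loss of cell viability in the single-dose screen, relative to plate controls; inactive means the rest.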

test: TRAIL-exposed caspase-8 expressing cell killing – NB7+C8 cells, ATPlite luminescence, TRAIL sensitizer project, primary screen (AID 624354); conditions: at 10 µM, hits give high values

Question: With O=C(C(Cc1ccccc1)n1cccc1)N1CCN(C2CCCCC2)CC1 (centres undefined) as the compound, how does the inhibition (viability loss, TRAIL sensitization) read?
Answer: 1.84%

Question: For CC(=O)c1ccc(S(=O)(=O)NC2CC(=O)N(c3ccc4c(c3)OCCO4)C2)cc1 (centres undefined), which inhibition (viability loss, TRAIL sensitization) is on record?
Answer: 2.78%

Question: For Cc1nc(N2CCCC2C(=O)O)c2oc3ccccc3c2n1 (centres undefined), which inhibition (viability loss, TRAIL sensitization) is on record?
Answer: -12.2%

Question: For CC(C)C(NC(=O)C1CCC(C(C)(C)C)CC1)C(=O)NCCCN1CCCCC1 (centres undefined), which inhibition (viability loss, TRAIL sensitization) is on record?
Answer: 8.66%

Question: With CCn1cc(C(=O)NCC(=O)NC(C)(C)CO)c(=O)c2cc3c(cc21)OCO3 as the compound, how does the inhibition (viability loss, TRAIL sensitization) read?
Answer: -16.5%

Question: With Cc1ccc(C2Nc3ccccc3C(=O)N2CCN2CCNC2=O)cc1 (centres undefined) as the compound, how does the inhibition (viability loss, TRAIL sensitization) read?
Answer: -20.4%

Question: Which inhibition (viability loss, TRAIL sensitization) does the source give for CC(=O)c1cccc(-c2cnc3c(NC=O)cc(-c4ccc(N(C)C)cc4)cn23)c1 here?
Answer: 17.5%

Question: Which inhibition (viability loss, TRAIL sensitization) does the source give for CCOc1ccc(/C=N\NC(=O)c2c(C)nc3cc(C)ccn23)cc1 here?
Answer: 7.46%

Question: Which inhibition (viability loss, TRAIL sensitization) does the source give for CN(C)CCCn1c(N)c(C#N)c2nc(C#N)c(C#N)nc21 here?
Answer: -10.7%

Question: For Cc1ccnc(NC(=O)c2ccoc2C)c1, which inhibition (viability loss, TRAIL sensitization) is on record?
Answer: 11.1%

Question: With CCN(CC)CCNC(=O)C1c2ccccc2C(=O)N(C)C1c1cn(C)c2ccccc12 (centres undefined) as the compound, how does the inhibition (viability loss, TRAIL sensitization) read?
Answer: 14.1%

Question: Which inhibition (viability loss, TRAIL sensitization) does the source give for Cc1ccc(N(Cc2cc(=O)[nH]c3ccccc23)C(=O)CCl)cc1 here?
Answer: 92.9% (active)

Question: With CCOc1ccccc1-n1c(SCC(=O)N2CCCC2)nnc1-c1ccoc1C as the compound, how does the inhibition (viability loss, TRAIL sensitization) read?
Answer: 2.53%

Question: Which inhibition (viability loss, TRAIL sensitization) does the source give for CCN(CC(=O)Nc1ccc(C)c(S(=O)(=O)N(C)C)c1)Cc1ccccc1 here?
Answer: 9.33%

Question: Which inhibition (viability loss, TRAIL sensitization) does the source give for CC1(C(=O)NS(=O)(=O)C2CC2)CCCN(C(=O)CSc2ccccc2)C1 (centres undefined) here?
Answer: -10.3%

Question: With S=c1[nH]nc(/C=C/c2ccccc2)o1 as the compound, how does the inhibition (viability loss, TRAIL sensitization) read?
Answer: 0.666%

Question: For CC(=O)N1c2ccc(S(=O)(=O)N3CCCC(C(=O)NCc4ccc(Cl)cc4)C3)cc2CC1C (centres undefined), which inhibition (viability loss, TRAIL sensitization) is on record?
Answer: 15.2%

Question: Which inhibition (viability loss, TRAIL sensitization) does the source give for COc1ccc(C(C(=O)NC2CCCCC2)N(C(=O)c2snc(C(N)=O)c2N)c2ccccc2OC)cc1 (centres undefined) here?
Answer: 1.04%

Question: With O=C(CSc1ncnc2c1nnn2Cc1ccc(F)cc1)NC1CCCC1 as the compound, how does the inhibition (viability loss, TRAIL sensitization) read?
Answer: -9.39%

Question: Which inhibition (viability loss, TRAIL sensitization) does the source give for CCOC(=O)c1c(C)oc(C)c(C(=O)OCC)c1=O here?
Answer: -19.5%

Question: For CCc1ccc(CNC(=O)C2CC(=O)N(CCc3ccc(C)cc3)C2)cc1 (centres undefined), which inhibition (viability loss, TRAIL sensitization) is on record?
Answer: 8.62%

Question: For CC(=O)C[C@H](O)CC(=O)[C@@H]1OC(=O)[C@@H](C)C/C=C\Cc2ccccc21, which inhibition (viability loss, TRAIL sensitization) is on record?
Answer: -3.79%

Question: For CCc1ccc(-n2c(=S)sc3c(=O)n(-c4ccccc4OC)c(=S)[nH]c32)cc1, which inhibition (viability loss, TRAIL sensitization) is on record?
Answer: -3.67%

Question: Which inhibition (viability loss, TRAIL sensitization) does the source give for COc1ccc(C(=O)Nc2ccccc2C(=O)N/N=C/c2ccc(O)c(OC)c2)cc1 here?
Answer: 95.8% (active)

Question: For CCOc1ccc2cc(C#N)c(SCC(=O)OC)nc2c1, which inhibition (viability loss, TRAIL sensitization) is on record?
Answer: 51.7% (active)

Question: For COc1ccccc1NS(=O)(=O)N(C)C, which inhibition (viability loss, TRAIL sensitization) is on record?
Answer: -12.4%

Question: For C=CCN(C(=O)Nc1ccc2c(c1)nc(C)n2C)c1ccccc1, which inhibition (viability loss, TRAIL sensitization) is on record?
Answer: 14.6%

Question: For Cc1ccc([N+](=O)[O-])cc1S(=O)(=O)N1CCCN(C)CC1, which inhibition (viability loss, TRAIL sensitization) is on record?
Answer: 1.18%

Question: Which inhibition (viability loss, TRAIL sensitization) does the source give for COc1ccc(CN2C(=O)CN=C2Nc2ccc(C)cc2C)cc1 here?
Answer: -15.6%

Question: Which inhibition (viability loss, TRAIL sensitization) does the source give for COc1ccc(OC)c(NC(=O)CSc2nc(N)c(-c3ccccc3)c(=O)[nH]2)c1 here?
Answer: -16.4%

Question: For CC(=O)NNc1cc(=O)c2c(=O)n(C)c(=O)n(C)c2[nH]1, which inhibition (viability loss, TRAIL sensitization) is on record?
Answer: 7.17%

Question: For C[C@H]1NS(=O)(=O)c2cc(Cl)ccc2O[C@@H]1c1ccccc1, which inhibition (viability loss, TRAIL sensitization) is on record?
Answer: 11.6%

Question: For CCOC(=O)N1CCN(S(=O)(=O)c2ccc(C(=O)Nc3ccc(F)cc3F)cc2)CC1, which inhibition (viability loss, TRAIL sensitization) is on record?
Answer: 4.58%

Question: For COc1ccc(OC)c(-n2nnnc2SCC(=O)Nc2cc(C)ccc2OC)c1, which inhibition (viability loss, TRAIL sensitization) is on record?
Answer: -4.79%

Question: With NN=C(NN=Cc1ccccc1)c1ccccc1 as the compound, how does the inhibition (viability loss, TRAIL sensitization) read?
Answer: 12.4%

Question: Which inhibition (viability loss, TRAIL sensitization) does the source give for CN(C)C1=NC[C@H](Cc2ccccc2)N1CCc1ccc(F)cc1 here?
Answer: 6.59%

Question: For CCc1ccc(CNC(=O)C2CCN(c3nnc(C)c4c(C)n(-c5ccc(C)cc5)nc34)CC2)cc1, which inhibition (viability loss, TRAIL sensitization) is on record?
Answer: 84.7% (active)

Question: With CCC1(C)Cc2c(sc3nnn(CC(=O)Nc4ccc(Cl)cc4)c(=O)c23)CO1 (centres undefined) as the compound, how does the inhibition (viability loss, TRAIL sensitization) read?
Answer: -1.52%

Question: For Cc1ccc(-c2cn3cc([N+](=O)[O-])ccc3n2)cc1, which inhibition (viability loss, TRAIL sensitization) is on record?
Answer: 56.8% (active)

Question: For O=C(CNS(=O)(=O)c1ccc(Br)s1)NCc1ccc2c(c1)OCO2, which inhibition (viability loss, TRAIL sensitization) is on record?
Answer: 0.95%

Question: Which inhibition (viability loss, TRAIL sensitization) does the source give for O=C(Nc1ccc(OC(F)(F)F)cc1)c1ccc2c(c1)no[n+]2[O-] here?
Answer: 86.8% (active)

Question: Which inhibition (viability loss, TRAIL sensitization) does the source give for CCCc1cc(C(=O)Nc2ccc(C(=O)OC)cc2)cs1 here?
Answer: -5.01%

Question: Which inhibition (viability loss, TRAIL sensitization) does the source give for COc1cccc(C(=O)Nc2ccc(N3CCCC3)cc2)c1 here?
Answer: 46.7% (active)

Question: For N#CCCN(C(=O)Nc1ccc(Cl)c(Cl)c1)C1CCCCC1, which inhibition (viability loss, TRAIL sensitization) is on record?
Answer: 7.87%

Question: With Brc1ccc(-c2csc(N/N=C/c3cccnc3)n2)cc1 as the compound, how does the inhibition (viability loss, TRAIL sensitization) read?
Answer: 2.52%

Question: With COc1ccc([N+](=O)[O-])cc1NC(=O)C(C)OC(=O)C1c2ccccc2Oc2ccccc21 (centres undefined) as the compound, how does the inhibition (viability loss, TRAIL sensitization) read?
Answer: 5.23%

Question: With CCOC(=O)c1c(NC(=O)COC(=O)c2ccc(S(=O)(=O)C(F)F)cc2)sc(C(=O)N(C)C)c1C as the compound, how does the inhibition (viability loss, TRAIL sensitization) read?
Answer: -18.3%

Question: Which inhibition (viability loss, TRAIL sensitization) does the source give for COc1ccc(NC(=O)c2ccc(OC)cc2)cc1 here?
Answer: 50.5% (active)

Question: With O=C(NCc1ccccc1)C1C(=O)N(Cc2ccccc2)C(=O)C1C1(O)CCCC1 (centres undefined) as the compound, how does the inhibition (viability loss, TRAIL sensitization) read?
Answer: -9.54%

Question: Which inhibition (viability loss, TRAIL sensitization) does the source give for Cc1ccc(/C=N/NC(=O)c2sccc2OCc2ccc(F)cc2)cc1 here?
Answer: 15.2%

Question: Which inhibition (viability loss, TRAIL sensitization) does the source give for COc1ccc(C(=O)/C=C/Nc2ccccn2)cc1 here?
Answer: 73.3% (active)

Question: Which inhibition (viability loss, TRAIL sensitization) does the source give for COCOc1cccc(CN2CCC(C)(Oc3ccc(SC)cc3)C2)c1 (centres undefined) here?
Answer: 10.9%

Question: With Cc1nc(Cl)c2oc3ccccc3c2n1 as the compound, how does the inhibition (viability loss, TRAIL sensitization) read?
Answer: 69.6% (active)

Question: Which inhibition (viability loss, TRAIL sensitization) does the source give for CC(=O)c1c(O)cc2n(c1=O)-c1ccc(Cl)cc1C2(C)C here?
Answer: 5.66%

Question: For Cc1ccc(NC(=O)c2ccc(Oc3ncccn3)cc2)cc1, which inhibition (viability loss, TRAIL sensitization) is on record?
Answer: 1.61%

Question: For COc1ccc2cc(CCl)c(Cl)nc2c1, which inhibition (viability loss, TRAIL sensitization) is on record?
Answer: -1.84%

Question: Which inhibition (viability loss, TRAIL sensitization) does the source give for CC(C)(C)OC(=O)C[C@H]1C/C=C\C[C@@H](CC(=O)N[C@H](CO)Cc2ccccc2)C(=O)NC[C@@H](c2ccccc2)OC1=O here?
Answer: -2.43%

Question: Which inhibition (viability loss, TRAIL sensitization) does the source give for Cc1ccc(N2C(=O)C3C(c4ccccc4)(C2=O)C3(c2ccccc2)c2ccccc2)cc1 (centres undefined) here?
Answer: 11.6%

Question: With COc1ccc(C(C)(O)c2nc(-c3cc(F)cc(F)c3)cs2)cc1 (centres undefined) as the compound, how does the inhibition (viability loss, TRAIL sensitization) read?
Answer: 21%
